# T1: USP38, Q8NB14
# T1 chain: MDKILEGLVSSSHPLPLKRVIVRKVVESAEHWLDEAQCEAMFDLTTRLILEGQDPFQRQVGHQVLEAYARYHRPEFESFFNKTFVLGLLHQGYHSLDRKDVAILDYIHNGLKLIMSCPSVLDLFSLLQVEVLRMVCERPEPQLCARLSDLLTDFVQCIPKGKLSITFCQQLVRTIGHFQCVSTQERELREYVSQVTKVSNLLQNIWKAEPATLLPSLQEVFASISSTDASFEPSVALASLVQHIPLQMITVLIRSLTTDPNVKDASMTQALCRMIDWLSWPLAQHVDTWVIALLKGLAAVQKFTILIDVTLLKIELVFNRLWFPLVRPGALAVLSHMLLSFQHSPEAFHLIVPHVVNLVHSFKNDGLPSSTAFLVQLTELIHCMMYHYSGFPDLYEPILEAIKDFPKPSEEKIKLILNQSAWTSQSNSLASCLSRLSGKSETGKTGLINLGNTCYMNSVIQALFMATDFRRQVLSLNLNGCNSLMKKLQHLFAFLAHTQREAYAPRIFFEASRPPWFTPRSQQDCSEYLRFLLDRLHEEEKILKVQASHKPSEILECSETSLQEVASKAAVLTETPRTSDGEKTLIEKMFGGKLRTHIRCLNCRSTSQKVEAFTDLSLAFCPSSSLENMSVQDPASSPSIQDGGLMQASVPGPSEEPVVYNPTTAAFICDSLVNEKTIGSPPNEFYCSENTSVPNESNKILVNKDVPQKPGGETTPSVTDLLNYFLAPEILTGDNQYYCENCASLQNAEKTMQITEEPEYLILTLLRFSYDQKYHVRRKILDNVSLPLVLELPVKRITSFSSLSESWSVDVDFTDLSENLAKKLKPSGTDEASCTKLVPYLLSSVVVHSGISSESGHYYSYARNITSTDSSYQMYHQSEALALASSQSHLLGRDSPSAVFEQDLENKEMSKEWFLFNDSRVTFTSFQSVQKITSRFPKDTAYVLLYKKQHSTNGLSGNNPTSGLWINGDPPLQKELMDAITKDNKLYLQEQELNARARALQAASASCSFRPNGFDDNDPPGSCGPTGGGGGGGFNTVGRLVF
# B1: usp_38_diff_out_17_130_224 (protein)
# chain: SAEEVEALKEYLEAEKKNVESVKEDAKKDFERAKKNPVTLDRVEHALEGNIKYMEETIKEAEKLKKEYPEVKEAADKLIKAAKKAKEEFEKYLKEVKALK
# B2: usp_38_diff_out_17_125_221 (protein)
# chain: TDEELKKEIEEALKKAEELLKKAKKLLEEGAPFEEIRAELDKAADALGKLAVLLRELREKSEDKAQAAKFIKEATERANKLIDEYTKLATEAFLREAEAA
# B3: usp_38_diff_out_17_26_237 (protein)
# chain: SAEEKRKEAEKLLEELEKYVKETLEKIDKLIEEGKFEEAKKLLDELVTETTKRFTEILELAADDPELMDKALAKYDELSGQIAARYRRLEEARREAEAKA
# B4: usp_38_diff_out_17_26_239 (protein)
# chain: SSEEKRKEAEKLLKEMEEKTEEALKEIDKLIAEGKFAEAQKLLDETIDYVTEKSTEILELASDDDELFEKVMEKIDKISDRLAAAGARLRAARRAARAAA
# B5: usp_38_diff_out_17_26_240 (protein)
# chain: SMEERRKEARKLLEEMEKRVEEDLKKIRELIKEGKFEEAEELLNKTIDYVTETSTKILELAADDDELFDEAMEAIDKISDKLAEAGKELREAKREAREKA
# B6: usp_38_diff_out_17_26_230 (protein)
# chain: AAEERRREARELMRELERRTAEALKEIEKLIEEGKLEEAEKKLDELVDEFTELATRLLELAADDDELFEEAVRVIDAAADRIAAAGNLLREAKKKKREEE
# B7: usp_38_diff_out_17_26_236 (protein)
# chain: SAEERREEARRALEELRADTDAALKEIDALIKAGKFEEAQALLDKLVDDFTKRATEILELAADDPELMDEALRAIGEVADKIAAAGSRLRAARKAAREAA
# B8: usp_38_diff_out_17_26_238 (protein)
# chain: EAEERRKEARKLLEELKEKTEKDLEEIRKLIKEGKFEEAEKLLDETIDYVTEKSTEILELAADDDELFAEALAAIDEIFDKLAAAGKELREAKREAREKE
# B9: usp_38_diff_out_17_26_235 (protein)
# chain: SAEEKRKKALELLKELEKETEKELEEIEKLIKEGKFEEAEKKLDELVTKTTEKTTEILELAADDPELVEEVLKSYDKISDKIAEKYKELQEAKKKARAEA
# B10: usp_38_diff_out_17_130_225 (protein)
# chain: SADEVEALKEYLEAEKANIEAVAADAERDLARAKRLPVTLPRVRHALEGNIKYMEETIKEAEEIKKKYPEVAAAADALIKAARDAKAKFEAMLAEVDALE
# B11: usp_38_diff_out_17_26_231 (protein)
# chain: SAEAARAKAEALLKELVAETDKALKEIDKLIKEGKFEEAEKLLDETVDKVTEKATEIFELAADDEALLDKANKTIGDIFDKLAARYKELQAARKAAKAAA
# B12: usp_38_diff_out_17_125_220 (protein)
# chain: SDEELKKKAEELLKKAEELLKQAEKALEEGAPFEEIEKLLDEAADALGELAKTLRELREKSKDPAQAAKFIKEATEKANELIDRYTELATRAFLRQAEAA
# B13: usp_38_diff_out_17_130_228 (protein)
# chain: MEEEIESLKEYLEAEKKNLESVAKQAEEDYERAKKNPVTLDRVIHGLEGVATYAEDTIKEAKELIKEYPEVKEEAEKLIKVAEEAKKKAEALKKKLEALK
# B14: usp_38_diff_out_17_130_227 (protein)
# chain: SAEEIESLKEYLRAEKENLKSVKEEAKKNLERAKKNPVTLDRVSHGLEGVATYAEDTIKEAKELLKKYPEVAEEAKELIKVAEEARKEAKELLKEVEKLK
# B15: usp_38_diff_out_17_26_234 (protein)
# chain: SAEEERRRARELLEELRRRTEEALARIRELIAAGRFAEAQALLDATVTEVTATATEIFELAADDDELLDEVNRAVGEIFDRLAAAGRELREARRAAAAAA
# B16: usp_38_diff_out_17_130_223 (protein)
# chain: SEDEIEALKEYLEAEKKNIKSVAEEAEKDFERAKKHPVTLDRALHALDGVIKYYEETIEEAKKILKEYPEVKEAAEELIKTAEEAKKKAEKLKKELEKLK
# Molecular target: T1, USP38, Q8NB14
# Assay: median log2 fold change of GCK-ALFA target abundance (FLAG IP / Myc IP barcode read proportion) (log2 ratio); each designed protein is fused to an ALFA-tag nanobody in HEK293 cells to bring the named protein to FLAG-tagged glucokinase (GCK); Myc marks an untargeted standard; higher = target protein stabilised (more abundant)
# Conditions: target protein: 3xFLAG-MCP-GCK-ALFA reporter; HEK293 landing pad (RPLP)
# Outline: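 Sequencing of reverse-transcribed, amplified circular RNA barcodes from anti-FLAG and anti-Myc immunoprecipitates provided the readout for an ALFA-nanobody-fused binder library recombined into HEK293 landing-pad cells. Those cells were induced with 2 μg mL^−1 doxycycline, transfected with a plasmid expressing a FLAG-tagged target and a Myc-tagged standard, and lysed after 48 h. Target abundance is the per-binder median log2 ratio of FLAG to Myc barcode read proportions. Only barcodes at a proportion of ≥10^−7 in both replicates and binders with ≥3 barcodes per replicate were kept, with a 10^−6 pseudocount added before the two replicates were pooled.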
row,Binder,median log2 fold change
1,B1,0.401
2,B2,-0.359
3,B3,0.259
4,B4,-0.0256
5,B5,0.0157
6,B6,-0.167
7,B7,0.0259
8,B8,-0.0599
9,B9,0.284
10,B10,0.15
11,B11,-0.439
12,B12,0.167
13,B13,0.184
14,B14,0.32
15,B15,-0.0515
16,B16,0.232
